# Laboratory results taken from PubChem BioAssay (NCATS).
# Where “and” joins values, the source holds several entries; their conditions need not be identical. Equal values may be shown once. Results filed as inconclusive are left out. A call without a number means that no potency is given here. Calls of active or inactive are those of the source. Unless noted, the call rests on the fitted dose curve.
# What was measured:
# [1] = target: DNA dC->dU-editing enzyme APOBEC-3G (Homo sapiens) (UniProt Q9HC16); assay: qHTS for inhibitors of Vif-A3G interactions: Validation (AID 588379; active means well fitted curve in the direction sought with a large enough effect; an effect the other way counts as inactive or inconclusive); details: Vif-A3G protein interaction assay; series mostly up to 46.1 µM
# Sequence of DNA dC->dU-editing enzyme APOBEC-3G (Homo sapiens) (Q9HC16 whole entry, looked up): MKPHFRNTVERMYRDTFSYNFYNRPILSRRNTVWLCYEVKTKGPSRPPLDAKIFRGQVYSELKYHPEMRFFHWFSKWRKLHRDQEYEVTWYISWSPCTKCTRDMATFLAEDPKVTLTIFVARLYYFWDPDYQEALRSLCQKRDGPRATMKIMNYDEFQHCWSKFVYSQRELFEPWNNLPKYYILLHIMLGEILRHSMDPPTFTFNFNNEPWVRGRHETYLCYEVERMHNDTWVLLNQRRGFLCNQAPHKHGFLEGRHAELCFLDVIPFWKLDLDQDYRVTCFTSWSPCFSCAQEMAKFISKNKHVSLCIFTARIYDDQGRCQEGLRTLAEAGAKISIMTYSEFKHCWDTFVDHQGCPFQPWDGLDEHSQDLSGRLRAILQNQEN
# Method in brief: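 Yellow fluorescence (Ex 488, Em 500-530) of Vif-coexpressing HeLa A3G-eYFP cells, scanned by Acumen cytometer, reports blocked A3G degradation. Cells plated at 700/well overnight at 37 deg C before compound addition, then a further overnight compound incubation at 37 deg C.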
# [2] = target: Estrogen receptor (Homo sapiens) (UniProt P03372); assay: qHTS assay for small molecule agonists of estrogen receptor alpha signaling (AID 588514); details: ER-alpha-UAS-bla HEK293, beta-lactamase ratio, 18 h; series mostly up to 76.8 µM; further: nearly all actives have a fitted effect of over 70% in size; further: potency means the concentration at half of the fitted maximal effect
# Sequence of Estrogen receptor (Homo sapiens) (P03372 whole entry, looked up): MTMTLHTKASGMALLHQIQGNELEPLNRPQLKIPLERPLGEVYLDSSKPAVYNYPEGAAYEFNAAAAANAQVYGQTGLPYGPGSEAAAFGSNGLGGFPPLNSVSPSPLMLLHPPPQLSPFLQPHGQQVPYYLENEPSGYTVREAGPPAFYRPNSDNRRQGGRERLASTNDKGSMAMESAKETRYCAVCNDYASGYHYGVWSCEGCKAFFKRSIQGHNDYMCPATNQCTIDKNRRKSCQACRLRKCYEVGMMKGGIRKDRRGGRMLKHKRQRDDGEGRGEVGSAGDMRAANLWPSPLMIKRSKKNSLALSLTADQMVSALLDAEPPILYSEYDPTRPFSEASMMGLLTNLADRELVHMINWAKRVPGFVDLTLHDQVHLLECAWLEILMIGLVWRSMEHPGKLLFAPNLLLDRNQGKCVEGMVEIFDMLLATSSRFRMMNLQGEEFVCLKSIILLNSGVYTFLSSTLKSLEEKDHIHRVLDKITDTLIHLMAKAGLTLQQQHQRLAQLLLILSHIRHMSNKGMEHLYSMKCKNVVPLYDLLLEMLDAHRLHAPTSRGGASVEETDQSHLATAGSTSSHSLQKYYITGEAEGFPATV
# Method in brief: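 Fluorescence from CCF4 cleavage reports ER-alpha-driven beta-lactamase expression in HEK 293 cells treated 18 hrs at 37 C. Data normalized to 17-beta-estradiol (20 nM) and DMSO, fitted to Hill equation.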
# [3] = target: Glucocorticoid receptor (Homo sapiens) (UniProt P04150); assay: qHTS assay for small molecule antagonists of glucocorticoid receptor signaling (AID 588533; active means well fitted inhibition curve with a large enough effect in the signal ratio, with a control signal flat, not every such curve was filed as active; the % refers to the signal ratio;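 further: cells stimulated with 2 nM dexamethasone as agonist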; further: potency means the concentration at half of the fitted maximal effect); details: HeLa MMTV-bla, GRE beta-lactamase ratio, antagonist mode, 18 h; series mostly up to 76.8 µM
# Sequence of Glucocorticoid receptor (Homo sapiens) (P04150 whole entry, looked up): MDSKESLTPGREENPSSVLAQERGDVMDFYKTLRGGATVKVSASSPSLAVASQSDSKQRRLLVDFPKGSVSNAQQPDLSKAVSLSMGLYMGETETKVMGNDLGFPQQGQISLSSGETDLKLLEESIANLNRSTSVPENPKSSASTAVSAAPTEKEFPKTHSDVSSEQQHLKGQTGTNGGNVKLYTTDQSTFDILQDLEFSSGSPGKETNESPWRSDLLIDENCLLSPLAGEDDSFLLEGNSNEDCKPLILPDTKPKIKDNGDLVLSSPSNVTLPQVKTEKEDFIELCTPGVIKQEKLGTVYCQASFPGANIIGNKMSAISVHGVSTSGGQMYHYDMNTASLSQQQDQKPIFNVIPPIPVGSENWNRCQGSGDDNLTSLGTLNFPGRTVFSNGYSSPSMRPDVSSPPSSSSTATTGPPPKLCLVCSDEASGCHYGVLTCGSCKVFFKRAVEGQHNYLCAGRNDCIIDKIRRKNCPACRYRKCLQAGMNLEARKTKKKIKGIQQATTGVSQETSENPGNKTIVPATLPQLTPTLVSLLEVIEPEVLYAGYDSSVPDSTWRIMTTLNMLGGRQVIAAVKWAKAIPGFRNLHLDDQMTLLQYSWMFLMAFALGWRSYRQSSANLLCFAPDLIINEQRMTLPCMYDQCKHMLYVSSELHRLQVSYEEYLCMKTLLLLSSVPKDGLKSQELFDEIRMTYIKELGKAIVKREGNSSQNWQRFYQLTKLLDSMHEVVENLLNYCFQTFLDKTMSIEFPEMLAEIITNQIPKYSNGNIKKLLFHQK
# Method in brief: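 Antagonist-mode qHTS: compound titrations added to GRE-bla HeLa cells, then dexamethasone 2 nM final; 18 h, 37 C. CCF4 FRET fluorescence normalized to dexamethasone and DMSO; IC50 from Hill fit.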
# [4] = qHTS assay for small molecule antagonists of peroxisome proliferator-activated receptor delta signaling (AID 588535; active means well fitted inhibition curve with a large enough effect in the signal ratio, with a control signal flat, not every such curve was filed as active; the % refers to the signal ratio;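 on max response: cells co-treated with a PPAR-delta agonist as stimulator during compound exposure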); details: HEK293T PPARd-UAS-bla, beta-lactamase FRET ratio, 18 h; 460 nm channel
# Method in brief: (§1)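 Compounds tested in titration on PPAR-delta-UAS-bla HEK293T cells grown in charcoal/dextran-stripped serum (2%); beta-lactamase activity read via CCF4 emission at 460 and 530 nm.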
# [5] = target: Peroxisome proliferator-activated receptor delta (Homo sapiens) (UniProt Q03181); assay: as above; details: HEK293T PPARd-UAS-bla, beta-lactamase FRET ratio, 18 h; series mostly up to 76.7 µM
# Sequence of Peroxisome proliferator-activated receptor delta (Homo sapiens) (Q03181 whole entry, looked up): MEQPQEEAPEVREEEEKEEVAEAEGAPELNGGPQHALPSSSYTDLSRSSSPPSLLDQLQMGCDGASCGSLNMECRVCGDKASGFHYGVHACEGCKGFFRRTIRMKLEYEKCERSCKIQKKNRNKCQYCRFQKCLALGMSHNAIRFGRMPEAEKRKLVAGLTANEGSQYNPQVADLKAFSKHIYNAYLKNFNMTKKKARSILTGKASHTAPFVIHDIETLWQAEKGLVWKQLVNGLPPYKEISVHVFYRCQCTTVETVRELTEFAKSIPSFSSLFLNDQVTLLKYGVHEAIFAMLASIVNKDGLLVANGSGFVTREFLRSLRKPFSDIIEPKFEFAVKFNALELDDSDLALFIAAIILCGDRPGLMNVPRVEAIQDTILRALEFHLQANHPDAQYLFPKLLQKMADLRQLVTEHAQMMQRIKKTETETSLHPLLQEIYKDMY
# Method in brief: as §1
# [6] = target: Peroxisome proliferator-activated receptor gamma (Homo sapiens) (UniProt P37231); assay: qHTS assay for small molecule agonists of peroxisome proliferator-activated receptor gamma signaling (AID 588536; active means well fitted curve in the direction sought with a large enough effect in the signal ratio, with a control signal flat, not every such curve was filed as active; the % refers to the signal ratio); details: HEK293 PPARg-UAS-bla, beta-lactamase ratio, 16 h, percent of rosiglitazone response, DMSO as zero; series mostly up to 76.7 µM
# Sequence of Peroxisome proliferator-activated receptor gamma (Homo sapiens) (P37231 whole entry, looked up): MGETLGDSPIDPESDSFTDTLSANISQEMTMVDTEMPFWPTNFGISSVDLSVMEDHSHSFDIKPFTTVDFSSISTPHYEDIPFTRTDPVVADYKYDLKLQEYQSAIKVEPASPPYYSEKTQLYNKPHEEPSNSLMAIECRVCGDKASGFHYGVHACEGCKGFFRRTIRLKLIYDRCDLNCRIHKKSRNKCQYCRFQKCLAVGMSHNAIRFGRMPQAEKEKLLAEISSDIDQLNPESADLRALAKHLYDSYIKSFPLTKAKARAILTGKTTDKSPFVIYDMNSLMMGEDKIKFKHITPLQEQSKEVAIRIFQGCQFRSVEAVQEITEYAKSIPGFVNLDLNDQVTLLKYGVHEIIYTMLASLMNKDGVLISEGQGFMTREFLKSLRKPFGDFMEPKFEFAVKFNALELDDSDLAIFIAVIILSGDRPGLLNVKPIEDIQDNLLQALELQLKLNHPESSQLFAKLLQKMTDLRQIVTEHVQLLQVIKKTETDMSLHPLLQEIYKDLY
# Method in brief: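 Compound treatment: 16 h, 37 C, HEK293 GeneBLAzer cells. Detection: CCF4, 2 h RT. Values: Hill-fit EC50, efficacy as % of 2 uM rosiglitazone.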
# [7] = target: Vitamin D3 receptor (Homo sapiens) (UniProt P11473); assay: qHTS assay for small molecule antagonists of vitamin D receptor signaling (AID 588541); details: HEK293T VDR-UAS-bla, beta-lactamase ratio, antagonist mode; series mostly up to 76.7 µM;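 further: receptor activated by calcitriol during compound treatment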
# Sequence of Vitamin D3 receptor (Homo sapiens) (P11473 whole entry, looked up): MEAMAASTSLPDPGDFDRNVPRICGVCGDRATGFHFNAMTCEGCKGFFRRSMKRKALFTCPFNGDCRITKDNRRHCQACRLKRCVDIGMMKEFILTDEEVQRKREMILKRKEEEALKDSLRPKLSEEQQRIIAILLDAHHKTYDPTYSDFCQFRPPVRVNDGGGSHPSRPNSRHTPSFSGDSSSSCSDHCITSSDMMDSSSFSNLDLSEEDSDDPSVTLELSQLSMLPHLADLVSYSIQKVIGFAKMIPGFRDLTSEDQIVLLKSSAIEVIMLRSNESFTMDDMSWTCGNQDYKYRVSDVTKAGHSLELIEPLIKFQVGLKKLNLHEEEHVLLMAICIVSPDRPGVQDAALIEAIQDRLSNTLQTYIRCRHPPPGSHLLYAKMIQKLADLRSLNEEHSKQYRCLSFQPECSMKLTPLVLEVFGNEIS
# Method in brief: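 VDR-UAS-bla HEK293T cells (2000/well, 2% charcoal-stripped FBS) were treated with titrated compounds plus 1-alpha,25-dihydroxyvitamin D3 (50 nM or 3 nM final) for 16 h at 37 C. CCF4 beta-lactamase fluorescence was read; Hill fits gave IC50.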
# [8] = target: Vitamin D3 receptor (Homo sapiens) (UniProt P11473); assay: qHTS assay for small molecule agonists of vitamin D receptor signaling (AID 588543); details: HEK293T VDR-UAS-bla, beta-lactamase ratio, 16 h; series mostly up to 76.8 µM
# Method in brief: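 qHTS in agonist mode: compound titrations stimulate a VDR-driven β-lactamase reporter in HEK293T cells over 16 h at 37 °C. Response normalized to 50 nM 1α,25-dihydroxyvitamin D3 = 100%, DMSO = 0%; Hill fitting gives EC50 and maximal response.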
# [9] = qHTS assay for small molecule agonists of retinoid X receptor alpha signaling (AID 588544); details: HEK293T RXRa-UAS-bla, beta-lactamase reporter, 18 h; 530 nm emission
# [10] = target: Retinoic acid receptor RXR-alpha (Homo sapiens) (UniProt P19793); assay: as above; details: HEK293T RXRa-UAS-bla, beta-lactamase reporter, 18 h; series mostly up to 76.7 µM
# Sequence of Retinoic acid receptor RXR-alpha (Homo sapiens) (P19793 whole entry, looked up): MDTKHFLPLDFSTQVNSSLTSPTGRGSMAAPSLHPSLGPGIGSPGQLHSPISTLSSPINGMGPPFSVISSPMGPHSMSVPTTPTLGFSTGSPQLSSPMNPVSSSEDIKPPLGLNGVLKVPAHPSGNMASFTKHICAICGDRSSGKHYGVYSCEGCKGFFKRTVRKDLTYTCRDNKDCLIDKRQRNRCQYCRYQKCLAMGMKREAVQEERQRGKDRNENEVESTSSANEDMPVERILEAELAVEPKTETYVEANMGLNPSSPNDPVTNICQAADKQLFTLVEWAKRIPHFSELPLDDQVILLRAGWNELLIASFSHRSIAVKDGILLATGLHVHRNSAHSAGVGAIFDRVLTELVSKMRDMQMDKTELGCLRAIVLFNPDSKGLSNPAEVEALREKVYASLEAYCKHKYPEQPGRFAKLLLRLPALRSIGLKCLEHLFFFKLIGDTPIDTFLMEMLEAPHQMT
# [11] = target: Thyroid hormone receptor beta (Homo sapiens) (UniProt P10828); assay: qHTS assay for small molecule agonists of thyroid hormone receptor beta signaling (AID 588545); details: TR-UAS-bla GripTite HEK 293, beta-lactamase ratio, agonist mode, 18 h, percent of T3 response, DMSO as zero; series mostly up to 76.7 µM
# Sequence of Thyroid hormone receptor beta (Homo sapiens) (P10828 whole entry, looked up): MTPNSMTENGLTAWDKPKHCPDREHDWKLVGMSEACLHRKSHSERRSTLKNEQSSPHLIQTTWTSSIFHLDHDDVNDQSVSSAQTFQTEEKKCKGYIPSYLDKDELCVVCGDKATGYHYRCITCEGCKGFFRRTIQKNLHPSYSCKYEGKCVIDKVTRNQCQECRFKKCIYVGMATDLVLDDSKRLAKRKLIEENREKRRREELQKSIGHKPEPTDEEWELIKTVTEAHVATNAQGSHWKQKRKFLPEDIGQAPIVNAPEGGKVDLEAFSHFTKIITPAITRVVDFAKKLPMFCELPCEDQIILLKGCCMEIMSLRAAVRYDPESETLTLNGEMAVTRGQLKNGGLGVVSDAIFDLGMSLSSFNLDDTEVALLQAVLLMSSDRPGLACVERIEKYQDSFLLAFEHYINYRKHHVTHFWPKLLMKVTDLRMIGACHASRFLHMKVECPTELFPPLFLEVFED
# Method in brief: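 Cells (2500/well) were seeded, incubated 4 hrs at 37 C, dosed with a compound series, incubated 18 hrs, loaded with CCF4 dye for 2 hrs at RT, then read for fluorescence. Data were scaled between DMSO (0%) and 10 nM T3 (100%).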
# [12] = qHTS assay for small molecule antagonists of retinoid X receptor alpha signaling (AID 588546; active means well fitted inhibition curve with a large enough effect in the signal ratio, with a control signal flat, not every such curve was filed as active; the % refers to the signal ratio; further: potency means the concentration at half of the fitted maximal effect;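 on max response: cells stimulated with 9-cis-retinoic acid as agonist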); details: HEK293T RXRa-UAS-bla, beta-lactamase ratio, antagonist mode; measured here: W530 green channel, cytotoxicity proxy
# Method in brief: (§2)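 Beta-lactamase reporter inhibition, read as CCF4 fluorescence ratio (ex 405, em 460/530 nm) after 2 h at RT. HEK293T UAS-bla cells, 2500/well, were stimulated with 9-cis-RA at 500 or 100 nM final alongside test compound for 18 h at 37 C.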
# [13] = target: Retinoic acid receptor RXR-alpha (Homo sapiens) (UniProt P19793); assay: as above; details: HEK293T RXRa-UAS-bla, beta-lactamase ratio, antagonist mode
# Method in brief: as §2
# [14] = target: Androgen receptor (Homo sapiens) (UniProt P10275); assay: qHTS assay for small molecule agonists of androgen receptor signaling (AID 588515; active means well fitted curve in the direction sought with a large enough effect in the signal ratio, with a control signal flat; the % refers to the signal ratio); details: AR-UAS-bla HEK293, beta-lactamase ratio, agonist 16 h; stronger effect = higher value
# Sequence of Androgen receptor (Homo sapiens) (P10275 whole entry, looked up): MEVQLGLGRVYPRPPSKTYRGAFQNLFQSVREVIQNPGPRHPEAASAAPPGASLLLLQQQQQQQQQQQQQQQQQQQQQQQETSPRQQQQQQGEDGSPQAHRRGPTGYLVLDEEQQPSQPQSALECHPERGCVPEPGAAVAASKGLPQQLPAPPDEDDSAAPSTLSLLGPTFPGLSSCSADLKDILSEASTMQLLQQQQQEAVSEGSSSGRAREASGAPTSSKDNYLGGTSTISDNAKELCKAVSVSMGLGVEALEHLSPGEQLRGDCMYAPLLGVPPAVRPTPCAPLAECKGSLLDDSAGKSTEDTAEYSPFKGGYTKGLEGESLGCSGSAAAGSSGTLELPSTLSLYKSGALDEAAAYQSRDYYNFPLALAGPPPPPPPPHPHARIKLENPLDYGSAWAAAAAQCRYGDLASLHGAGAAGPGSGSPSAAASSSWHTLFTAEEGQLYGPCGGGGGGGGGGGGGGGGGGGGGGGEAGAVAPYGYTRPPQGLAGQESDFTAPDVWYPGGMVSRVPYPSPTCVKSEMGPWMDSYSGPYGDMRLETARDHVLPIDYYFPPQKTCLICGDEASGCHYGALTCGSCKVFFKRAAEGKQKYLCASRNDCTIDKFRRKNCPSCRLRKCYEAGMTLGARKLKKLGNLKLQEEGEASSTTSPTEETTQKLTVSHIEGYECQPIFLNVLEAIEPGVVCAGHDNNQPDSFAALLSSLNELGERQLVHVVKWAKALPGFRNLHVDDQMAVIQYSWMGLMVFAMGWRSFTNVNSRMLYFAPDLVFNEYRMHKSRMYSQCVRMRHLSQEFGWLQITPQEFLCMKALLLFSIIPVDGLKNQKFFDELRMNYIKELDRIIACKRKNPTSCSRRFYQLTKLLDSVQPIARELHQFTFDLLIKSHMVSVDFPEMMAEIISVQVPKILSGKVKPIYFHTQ
# Method in brief: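 Stimulation of an AR-responsive β-lactamase reporter in GripTite HEK293 cells was measured after 16 h compound exposure at 37 °C, via CCF4 fluorescence after 2 h RT. EC50 from Hill fits, normalized to R1881 at 30 nM.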
# [15] = target: Glucocorticoid receptor (Homo sapiens) (UniProt P04150); assay: qHTS assay for small molecule agonists of glucocorticoid receptor signaling (AID 588532; active means well fitted curve in the direction sought with a large enough effect in the signal ratio, with a control signal flat; the % refers to the signal ratio); details: HeLa MMTV-bla, beta-lactamase ratio, agonist, 18 h; stronger effect = higher value; percent of dexamethasone control, DMSO zero
# Method in brief: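 Stimulation of a glucocorticoid response element-driven beta-lactamase gene was measured in HeLa cells. Responses were scaled between DMSO basal and 0.1 uM dexamethasone, then fitted for half-maximal stimulation.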
# [16] = target: Peroxisome proliferator-activated receptor gamma (Homo sapiens) (UniProt P37231); assay: qHTS assay for small molecule antagonists of peroxisome proliferator-activated receptor gamma signaling (AID 588537; active means well fitted inhibition curve with a large enough effect in the signal ratio, with a control signal flat, not every such curve was filed as active; the % refers to the signal ratio; further: potency means the concentration at half of the fitted maximal effect); details: HEK293 PPARg-UAS-bla, beta-lactamase ratio, antagonist mode; series mostly up to 76.8 µM
# Method in brief: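 HEK293 cells, PPAR-gamma-UAS-bla, 3000/well. Pre-incubation 6-6.5 h, 37 C. Compound titration with rosiglitazone 50 nM final, 16 h. CCF4 dye, 2 h RT, dual-emission fluorescence.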
# [17] = qHTS for Inhibitors of ATXN expression: Validation (AID 588378; active means well fitted curve in the direction sought with a large enough effect; an effect the other way counts as inactive or inconclusive; further: nearly all actives have a fitted effect of over 75% in size; further: potency means the concentration at half of the fitted maximal effect); details: cell-based ATXN2 expression reporter assay, luminescence; series mostly up to 57.1 µM
# Method in brief: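 Validation of ATXN2 expression inhibitors uses a cell-based luciferase fusion reporter in HEK293 cells, with 24 h compound exposure and paired viability (fluorescence) and reporter (luminescence) end-point reads.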
# [18] = target: Androgen receptor (Homo sapiens) (UniProt P10275); assay: qHTS assay for small molecule antagonists of androgen receptor signaling (AID 588516; active means well fitted curve in the direction sought with a large enough effect in the signal ratio, with a control signal flat, not every such curve was filed as active; the % refers to the signal ratio; further: potency means the concentration at half of the fitted maximal effect); details: AR-UAS-bla HEK293, beta-lactamase ratio, antagonist mode, 16 h; series mostly up to 76.8 µM
# Method in brief: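 Antagonist-mode qHTS: inhibition of R1881 (10 nM)-driven beta-lactamase expression in GripTite HEK 293 cells is measured after 16 h; values are Hill-derived IC50s normalized between R1881 and DMSO wells.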
# [19] = target: Estrogen receptor (Homo sapiens) (UniProt P03372); assay: qHTS assay for small molecule antagonists of estrogen receptor alpha signaling (AID 588513; active means well fitted curve in the direction sought with a large enough effect in the signal ratio, with a control signal flat, not every such curve was filed as active; the % refers to the signal ratio); details: ER-alpha-UAS-bla HEK293, beta-lactamase ratio, antagonist mode; series mostly up to 76.9 µM
# Method in brief: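 Cells were plated at 5000/well and incubated 4 h at 37 C. Compounds were added as 1:2 dilution series, duplicates. 17-beta-estradiol (0.5nM final) was added for 18 h before CCF4 detection.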
# [20] = target: Bile acid receptor (Homo sapiens) (UniProt Q96RI1); assay: qHTS assay for small molecule antagonists of farnesoid X receptor signaling (AID 588526); details: HEK293T FXR-UAS-bla, beta-lactamase ratio, antagonist mode; series mostly up to 76.7 µM
# Method in brief: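 Concentration-response titrations were fitted to the Hill equation for half-maximal inhibition and maximal response, with data normalised to 50 uM chenodeoxycholic acid and DMSO control wells. Cells: FXR-UAS-bla HEK293T, dialyzed FBS.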
smiles,measurement,setting,value
CCc1ccccc1OC[C@@H](O)CN[C@H]1CCCc2ccccc21,outcome,[1],inactive
CCCCCCCC/C=C\CCCCCCCC(=O)OC[C@@H](O)[C@H]1OC[C@H](O)[C@H]1O,Potency,[2],2 µM (active)
same,Potency,[3],inactive
same,max response,[4],-7.22%
same,outcome,[5],inactive
same,outcome,[6],inactive
same,outcome,[7],inactive
same,outcome,[8],inactive
same,max response,[9],-2.66%
same,outcome,[10],inactive
same,outcome,[11],inactive
same,max response,[12],-8.17%
same,max response,[13],-13.5% (inactive)
CC(=O)C1=C(O)C=C2Oc3c(C(C)=O)c(O)c(C)c(O)c3[C@]2(C)C1=O,outcome,[1],inactive
CN(C)Cc1ccccc1,activation,[14],-4.67% (inactive)
same,activation,[15],-2.09% (inactive)
same,Potency,[3],inactive
same,max response,[4],-30.1%
same,outcome,[5],inactive
same,outcome,[6],inactive
same,Potency,[16],inactive
same,outcome,[7],inactive
same,max response,[9],-2.82%
same,outcome,[10],inactive
same,outcome,[11],inactive
same,max response,[12],-2.86%
same,max response,[13],-1.44% (inactive)
CN(C)CCCn1cc(C2=C(c3c[nH]c4ccccc34)C(=O)NC2=O)c2ccccc21,outcome,[1],inactive
COc1ccc2[nH]c(=O)c3c(c2c1)OC(C)(C)C=C3,outcome,[1],inactive
CN[C@H]1CC[C@@H](c2ccc(Cl)c(Cl)c2)c2ccccc21,Potency,[17],14.1 µM (active)
NCCCC(=O)O,Potency,[17],inactive
same,outcome,[1],inactive
CCCCCCCCCC(=O)O,activation,[14],-19.5% (inactive) and -1.38% (inactive)
same,Potency,[18],inactive
same,activation,[15],-0.446% (inactive)
same,Potency,[3],inactive
same,max response,[4],24%
same,outcome,[5],inactive
same,outcome,[7],inactive
same,outcome,[8],inactive
same,max response,[9],6.89% and 0.0203%
same,outcome,[10],inactive
same,outcome,[11],inactive
same,max response,[12],6.37% and -10.5%
same,max response,[13],-2.15% (inactive) and -5.65% (inactive)
Cc1ccc(OC[C@H](O)[C@H](C)NC(C)C)c2c1CCC2,outcome,[1],inactive
C=Cc1ccccc1,outcome,[19],inactive
same,Potency,[2],inactive
same,max response,[4],-7.04% and -9%
same,outcome,[5],inactive
same,outcome,[6],inactive
same,Potency,[16],inactive
same,outcome,[7],inactive
same,outcome,[8],inactive
same,max response,[9],-4.91%
same,outcome,[10],inactive
same,max response,[12],-10.4% and -6.3%
same,max response,[13],1.17% (inactive) and -1.22% (inactive)
CC(=O)S[C@@H]1CC2=CC(=O)CC[C@]2(C)[C@H]2CC[C@@]3(C)[C@@H](CC[C@@]34CCC(=O)O4)[C@H]12,Potency,[2],inactive
same,activation,[15],-13.6% (inactive)
same,Potency,[16],39.8 µM (active)
same,outcome,[11],inactive
O=C(O)CC(O)(CC(=O)O)C(=O)O,Potency,[2],inactive
same,Potency,[3],inactive
same,max response,[4],-9.3% and -1.59% and -15.8%
same,outcome,[5],inactive
same,outcome,[6],inactive
same,outcome,[7],inactive
same,outcome,[8],inactive
same,max response,[9],2.81% and -9.62% and -10.5%
same,outcome,[10],inactive
same,outcome,[11],inactive
same,max response,[12],-2.45% and -5.52% and -2.31%
same,max response,[13],-0.99% (inactive) and 3.25% (inactive) and -0.625% (inactive)
O=S(=O)(c1ccccc1)N(CC(F)(F)F)c1ccc(C(O)(C(F)(F)F)C(F)(F)F)cc1,Potency,[2],inactive
same,Potency,[18],44.7 µM (active)
same,activation,[15],3.66% (inactive)
same,Potency,[3],39.8 µM (active)
same,max response,[4],-29.6%
same,outcome,[5],inactive
same,max response,[9],-15.6%
same,outcome,[10],inactive
same,outcome,[11],inactive
same,max response,[12],-56.3%
same,Potency,[13],12.6 µM (active)
COC(C)=O,outcome,[19],inactive
same,Potency,[2],inactive
same,outcome,[20],inactive
same,activation,[15],-4.63% (inactive)
same,Potency,[3],inactive
same,max response,[4],27.1%
same,outcome,[5],inactive
same,outcome,[6],inactive
same,max response,[9],-9.31%
same,outcome,[10],inactive
same,outcome,[11],inactive
same,max response,[12],-2.37%
same,max response,[13],11.4% (inactive)
COc1cc(C[C@H]2C(=O)OC[C@@H]2Cc2ccc(OC)c(OC)c2)ccc1O,outcome,[1],inactive
